From PubChem BioAssay (NCATS) come the findings set out here.

The list shows a part of the results. Results filed as inconclusive are left out. Active and inactive are the calls of the source. The call rests on the fitted dose curve; in most records, active means well fitted curve in the direction sought with a large enough effect; inconclusive means small, poorly fitted or top-dose-only effect, or another doubt; inactive means no such curve, though single readings can be large; an effect the other way counts as inactive or inconclusive.
Further: nearly all actives have a fitted effect of over 60% in size.
Potency means the concentration at half of the fitted maximal effect.

The target of the first experiment is Flap endonuclease 1 (Homo sapiens) (UniProt P39748). The experiment is described as follows: qHTS Assay for the Inhibitors of FEN1: Confirmatory Assay for Cherry-picked Compounds (AID 720498). The settings on record: FEN1 flap cleavage, TAMRA/BHQ2 fluorogenic DNA substrate. The method, boiled down: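 Human FEN1 (10 nM reagent) was preincubated with compounds for 15 min at room temperature, then 50 nM final double-flap DNA substrate (5'-TAMRA flap, BHQ-2 quencher strand) was added. Fluorescence (ex 525/em 598 nm) was read at 0 and 15 min.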
Flap endonuclease 1 (Homo sapiens), sequence (P39748 whole entry, looked up): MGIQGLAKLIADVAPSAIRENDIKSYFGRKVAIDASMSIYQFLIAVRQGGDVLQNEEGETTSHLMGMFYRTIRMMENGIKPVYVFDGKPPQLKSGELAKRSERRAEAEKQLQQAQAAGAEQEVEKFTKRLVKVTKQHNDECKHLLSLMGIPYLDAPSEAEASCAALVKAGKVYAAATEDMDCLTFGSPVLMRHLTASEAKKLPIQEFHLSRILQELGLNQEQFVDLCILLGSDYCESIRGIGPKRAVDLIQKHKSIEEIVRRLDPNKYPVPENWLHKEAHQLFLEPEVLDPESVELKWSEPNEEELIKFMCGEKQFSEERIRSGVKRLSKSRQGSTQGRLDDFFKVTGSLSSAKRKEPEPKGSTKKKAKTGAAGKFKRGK
On the technique in general: In qHTS, concentration-response curves come from the screen itself.
As to `Cc1ccc(C(=O)O)cc1-c1ccc(/C=C2\SC(=O)N(CC(=O)Nc3ccc4c(c3)OCO4)C2=O)o1`, the Potency is 19 µM (active).
As for `O=C(CSc1nc2ccccc2c(=O)[nH]1)Nc1nc(-c2ccc(Br)cc2)cs1`, the Potency was 60.1 µM (active).
As for `C=CC1=C(C(=O)O)N2C(=O)[C@@H](NC(=O)/C(=N/OCC(=O)O)c3csc(N)n3)[C@H]2SC1`, the Potency is 33.8 µM (active).

Another experiment deals with RecQ-like DNA helicase BLM (Homo sapiens) (UniProt P54132). As to the kind of experiment: qHTS for Inhibitors of WRN Helicase: BLM Helicase Counterscreen for WRN Inhibitors (AID 720503). The conditions noted are these: Recombinant BLM helicase DNA unwinding, red fluorescence; series mostly up to 57.1 µM. The method, boiled down: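 Steps: compounds added to 1 nM BLM in pH 8.0 Tris buffer with 2 mM MgCl2; 15 min room-temperature incubation; substrates added (100 nM DNA, 2 mM ATP final); discontinuous kinetic fluorescence measurement, reads spaced 15 min.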
RecQ-like DNA helicase BLM (Homo sapiens), sequence (P54132 whole entry, looked up): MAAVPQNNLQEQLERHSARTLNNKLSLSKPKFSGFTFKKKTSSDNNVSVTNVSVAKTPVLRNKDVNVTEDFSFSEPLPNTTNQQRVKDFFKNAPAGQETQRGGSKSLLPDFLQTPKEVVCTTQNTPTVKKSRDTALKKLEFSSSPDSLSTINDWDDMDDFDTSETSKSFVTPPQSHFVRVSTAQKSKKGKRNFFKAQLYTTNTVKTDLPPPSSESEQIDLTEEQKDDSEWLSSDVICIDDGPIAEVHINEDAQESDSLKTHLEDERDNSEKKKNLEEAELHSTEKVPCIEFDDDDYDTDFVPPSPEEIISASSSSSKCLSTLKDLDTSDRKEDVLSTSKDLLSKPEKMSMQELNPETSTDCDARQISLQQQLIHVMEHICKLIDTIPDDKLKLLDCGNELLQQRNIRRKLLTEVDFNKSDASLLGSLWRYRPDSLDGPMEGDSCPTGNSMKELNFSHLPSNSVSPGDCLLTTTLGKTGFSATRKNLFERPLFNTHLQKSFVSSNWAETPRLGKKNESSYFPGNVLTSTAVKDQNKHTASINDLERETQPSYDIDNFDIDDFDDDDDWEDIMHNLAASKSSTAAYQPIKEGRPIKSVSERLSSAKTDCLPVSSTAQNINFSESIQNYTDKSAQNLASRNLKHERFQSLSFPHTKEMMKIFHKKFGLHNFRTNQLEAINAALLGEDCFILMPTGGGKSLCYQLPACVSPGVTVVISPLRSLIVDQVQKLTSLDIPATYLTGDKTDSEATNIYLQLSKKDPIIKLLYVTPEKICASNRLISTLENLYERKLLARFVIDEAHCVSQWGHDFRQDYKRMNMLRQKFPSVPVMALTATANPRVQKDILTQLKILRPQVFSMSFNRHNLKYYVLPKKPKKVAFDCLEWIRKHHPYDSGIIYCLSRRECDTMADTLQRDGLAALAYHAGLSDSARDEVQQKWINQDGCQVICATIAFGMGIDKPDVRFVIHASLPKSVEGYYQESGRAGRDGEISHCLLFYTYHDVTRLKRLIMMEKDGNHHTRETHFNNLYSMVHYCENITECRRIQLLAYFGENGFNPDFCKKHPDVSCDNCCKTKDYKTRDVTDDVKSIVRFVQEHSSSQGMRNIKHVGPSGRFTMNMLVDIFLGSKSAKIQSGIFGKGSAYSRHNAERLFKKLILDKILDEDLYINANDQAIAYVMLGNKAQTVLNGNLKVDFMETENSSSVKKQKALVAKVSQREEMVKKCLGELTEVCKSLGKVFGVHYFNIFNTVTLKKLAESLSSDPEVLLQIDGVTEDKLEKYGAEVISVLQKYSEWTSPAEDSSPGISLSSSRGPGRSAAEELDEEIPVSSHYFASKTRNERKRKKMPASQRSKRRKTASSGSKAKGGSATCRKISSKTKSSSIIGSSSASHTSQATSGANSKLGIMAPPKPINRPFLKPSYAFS
As to `Cc1ccc(-c2nc(SCc3ccc(Br)cc3)n3[nH]c(=O)cc3n2)cc1`, the Potency is 4.82 µM (active).
Take `COc1ccc(Cl)cc1NC(=O)CCS(=O)(=O)c1ccc(Br)cc1`: the Potency is 4.82 µM (active).
On to `Cc1c(CC(=O)N2CCN(C(=O)C3COc4ccccc4O3)CC2)c(=O)oc2c(O)c(O)ccc12` (stereo unspecified), for which the Potency is 1.52 µM (active).
